In test [1] the target is T1, Inhibitor of nuclear factor kappa-B kinase subunit epsilon (Homo sapiens) (UniProt Q14164).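 Also: reported values are averaged percent inhibition figures against human IKKε.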
T1 sequence (whole entry): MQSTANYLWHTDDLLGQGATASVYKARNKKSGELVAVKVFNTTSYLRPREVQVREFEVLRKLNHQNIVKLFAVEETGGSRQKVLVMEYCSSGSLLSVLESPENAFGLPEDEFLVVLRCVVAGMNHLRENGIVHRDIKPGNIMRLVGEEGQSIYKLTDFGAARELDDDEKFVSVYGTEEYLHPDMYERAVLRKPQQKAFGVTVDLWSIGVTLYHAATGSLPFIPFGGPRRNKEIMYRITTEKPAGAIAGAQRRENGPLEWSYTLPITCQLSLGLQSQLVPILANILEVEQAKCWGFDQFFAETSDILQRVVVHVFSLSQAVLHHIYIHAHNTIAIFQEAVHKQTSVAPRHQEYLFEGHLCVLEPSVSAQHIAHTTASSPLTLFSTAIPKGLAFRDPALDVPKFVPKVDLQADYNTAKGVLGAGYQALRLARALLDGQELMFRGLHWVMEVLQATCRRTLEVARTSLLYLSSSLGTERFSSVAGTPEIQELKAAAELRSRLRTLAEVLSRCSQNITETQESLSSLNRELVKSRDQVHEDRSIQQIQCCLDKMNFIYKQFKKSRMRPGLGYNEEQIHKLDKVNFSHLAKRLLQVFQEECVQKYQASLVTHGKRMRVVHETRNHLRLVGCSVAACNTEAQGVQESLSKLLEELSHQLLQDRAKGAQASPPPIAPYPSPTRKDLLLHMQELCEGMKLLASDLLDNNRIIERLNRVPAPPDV
Particulars: at 1 µM.

The target of test [2] is T2, Serine/threonine-protein kinase Nek1 (Homo sapiens) (UniProt Q96PY6).
T2 sequence (whole entry): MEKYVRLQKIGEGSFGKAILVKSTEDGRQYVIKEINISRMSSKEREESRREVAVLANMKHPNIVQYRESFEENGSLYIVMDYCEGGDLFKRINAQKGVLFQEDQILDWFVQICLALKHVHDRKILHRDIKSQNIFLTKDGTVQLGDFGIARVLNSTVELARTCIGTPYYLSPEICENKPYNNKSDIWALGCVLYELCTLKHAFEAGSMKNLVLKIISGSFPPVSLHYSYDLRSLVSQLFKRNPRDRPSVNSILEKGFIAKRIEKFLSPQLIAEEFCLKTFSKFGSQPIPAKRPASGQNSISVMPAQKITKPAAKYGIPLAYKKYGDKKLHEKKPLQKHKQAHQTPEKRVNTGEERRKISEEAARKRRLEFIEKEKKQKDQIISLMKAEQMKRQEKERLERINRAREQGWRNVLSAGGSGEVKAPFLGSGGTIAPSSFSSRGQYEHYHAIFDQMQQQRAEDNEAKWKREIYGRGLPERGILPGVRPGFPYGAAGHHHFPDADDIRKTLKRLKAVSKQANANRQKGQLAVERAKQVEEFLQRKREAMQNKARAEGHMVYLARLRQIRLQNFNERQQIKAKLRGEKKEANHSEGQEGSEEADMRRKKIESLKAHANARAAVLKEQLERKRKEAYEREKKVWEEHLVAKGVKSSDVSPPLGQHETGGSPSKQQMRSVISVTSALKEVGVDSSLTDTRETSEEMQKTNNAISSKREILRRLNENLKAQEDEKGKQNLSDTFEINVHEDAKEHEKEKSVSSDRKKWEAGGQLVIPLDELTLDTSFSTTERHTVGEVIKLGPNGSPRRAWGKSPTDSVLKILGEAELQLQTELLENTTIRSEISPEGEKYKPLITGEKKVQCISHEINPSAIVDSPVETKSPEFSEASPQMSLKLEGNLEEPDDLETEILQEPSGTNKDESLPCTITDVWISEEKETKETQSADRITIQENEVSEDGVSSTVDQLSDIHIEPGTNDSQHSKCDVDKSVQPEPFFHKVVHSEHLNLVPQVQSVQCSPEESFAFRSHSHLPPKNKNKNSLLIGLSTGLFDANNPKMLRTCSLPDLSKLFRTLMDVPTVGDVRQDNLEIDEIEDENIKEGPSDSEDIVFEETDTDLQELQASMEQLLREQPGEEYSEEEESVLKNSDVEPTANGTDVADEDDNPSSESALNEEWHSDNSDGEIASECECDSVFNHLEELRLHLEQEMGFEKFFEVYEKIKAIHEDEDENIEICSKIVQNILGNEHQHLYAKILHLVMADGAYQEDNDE
The settings on record: at 0.1 µM.

Test [3] deals with T2, Serine/threonine-protein kinase Nek1 (Homo sapiens). Particulars: at 1 µM.
The target in test [4] is T3, Serine/threonine-protein kinase Nek2 (Homo sapiens) (UniProt P51955).
T3 sequence (whole entry): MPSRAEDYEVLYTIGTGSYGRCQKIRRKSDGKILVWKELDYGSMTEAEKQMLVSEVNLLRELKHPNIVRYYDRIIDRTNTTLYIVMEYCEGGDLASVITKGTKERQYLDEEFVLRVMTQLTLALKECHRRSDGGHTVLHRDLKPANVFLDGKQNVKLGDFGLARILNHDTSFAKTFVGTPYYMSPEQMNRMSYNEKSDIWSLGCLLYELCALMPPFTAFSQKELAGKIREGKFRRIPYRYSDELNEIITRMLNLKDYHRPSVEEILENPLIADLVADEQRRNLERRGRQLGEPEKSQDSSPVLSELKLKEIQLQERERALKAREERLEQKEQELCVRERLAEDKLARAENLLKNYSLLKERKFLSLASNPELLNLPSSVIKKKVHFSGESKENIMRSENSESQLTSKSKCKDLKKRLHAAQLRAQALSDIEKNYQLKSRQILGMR
Particulars: at 0.1 µM.

Test [5] has as its target T3, Serine/threonine-protein kinase Nek2 (Homo sapiens). Particulars: at 1 µM.
The target of test [6] is Serine/threonine-protein kinase Nek6 (Homo sapiens) (UniProt Q9HC98). The settings on record: at 0.1 µM.
Sequence of Serine/threonine-protein kinase Nek6 (Homo sapiens) (Q9HC98 whole entry): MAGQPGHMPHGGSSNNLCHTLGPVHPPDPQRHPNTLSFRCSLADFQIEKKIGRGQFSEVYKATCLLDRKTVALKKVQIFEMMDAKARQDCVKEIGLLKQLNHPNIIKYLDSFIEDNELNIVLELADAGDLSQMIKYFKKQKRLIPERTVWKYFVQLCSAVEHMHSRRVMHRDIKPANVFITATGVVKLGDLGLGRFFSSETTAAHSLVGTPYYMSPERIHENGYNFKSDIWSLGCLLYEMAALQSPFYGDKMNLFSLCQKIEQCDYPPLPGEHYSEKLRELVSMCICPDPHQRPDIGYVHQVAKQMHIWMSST
The target is the same in test [7]. The settings on record: at 1 µM.
Test [8] has as its target Serine/threonine-protein kinase Nek7 (Homo sapiens) (UniProt Q8TDX7). Particulars: at 0.1 µM.
The target is the same in test [9]. The settings on record: at 1 µM.
The target of test [10] is T4, Serine/threonine-protein kinase Nek9 (Homo sapiens) (UniProt Q8TD19).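 Also: reported value is the mean percent inhibition of NEK9.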
T4 sequence (whole entry): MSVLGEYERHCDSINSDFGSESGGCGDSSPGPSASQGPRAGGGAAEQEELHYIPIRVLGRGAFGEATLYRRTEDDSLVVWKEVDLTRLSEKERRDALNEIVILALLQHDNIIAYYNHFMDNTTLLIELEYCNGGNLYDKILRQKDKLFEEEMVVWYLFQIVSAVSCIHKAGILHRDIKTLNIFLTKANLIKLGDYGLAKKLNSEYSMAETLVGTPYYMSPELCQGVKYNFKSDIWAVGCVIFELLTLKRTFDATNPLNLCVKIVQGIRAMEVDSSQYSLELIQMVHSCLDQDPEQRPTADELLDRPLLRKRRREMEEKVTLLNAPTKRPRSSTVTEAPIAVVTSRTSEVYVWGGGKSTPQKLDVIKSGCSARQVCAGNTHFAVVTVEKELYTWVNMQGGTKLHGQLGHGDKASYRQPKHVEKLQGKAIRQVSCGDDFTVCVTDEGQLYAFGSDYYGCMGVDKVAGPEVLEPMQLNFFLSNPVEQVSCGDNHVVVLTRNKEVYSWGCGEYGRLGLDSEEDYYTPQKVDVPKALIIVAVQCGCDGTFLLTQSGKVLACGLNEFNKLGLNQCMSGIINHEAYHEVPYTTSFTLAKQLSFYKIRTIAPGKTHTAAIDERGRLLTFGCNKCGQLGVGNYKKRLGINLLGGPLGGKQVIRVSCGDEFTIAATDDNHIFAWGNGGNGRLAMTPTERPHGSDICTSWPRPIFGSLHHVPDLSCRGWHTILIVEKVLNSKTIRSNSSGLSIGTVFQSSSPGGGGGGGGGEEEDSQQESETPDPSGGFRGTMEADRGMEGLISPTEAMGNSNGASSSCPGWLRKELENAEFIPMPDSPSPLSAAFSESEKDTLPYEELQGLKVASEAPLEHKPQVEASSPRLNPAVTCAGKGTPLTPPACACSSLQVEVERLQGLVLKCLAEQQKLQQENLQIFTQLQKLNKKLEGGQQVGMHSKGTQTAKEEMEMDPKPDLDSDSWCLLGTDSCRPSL
Particulars: at 0.1 µM.

Sequence of Serine/threonine-protein kinase Nek7 (Homo sapiens) (Q8TDX7 whole entry, looked up): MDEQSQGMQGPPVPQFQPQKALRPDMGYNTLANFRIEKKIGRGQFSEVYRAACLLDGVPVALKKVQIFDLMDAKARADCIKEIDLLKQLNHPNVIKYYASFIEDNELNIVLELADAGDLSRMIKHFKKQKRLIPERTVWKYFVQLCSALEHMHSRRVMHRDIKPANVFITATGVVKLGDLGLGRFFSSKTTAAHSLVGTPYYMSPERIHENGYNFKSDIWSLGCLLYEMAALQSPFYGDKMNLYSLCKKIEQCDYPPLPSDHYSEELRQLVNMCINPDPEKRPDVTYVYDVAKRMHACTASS

For orientation: inhibition means the relative decrease from the control value, in per cent. For the compound `Nc1ncnc2occ(-c3ccc(NC(=O)Nc4cccc(C(F)(F)F)c4)cc3)c12`, the inhibition in [1] is 9.66%; in test [2], 7.14%; in [3], 41.9%; in test [4], 6.56%; in test [5], 7.21%; in [6] it was 2.78%. Besides, the inhibition in test [7] is 1.33%; in test [8] it was 2.42%; in test [9] it was -0.46%; in test [10], 5.7%.
Turning to `Cc1cccc(-c2n[nH]cc2-c2ccc3ncccc3n2)n1`, the inhibition was 2.37% in [1]; 2.07% in [2]; 2.35% in test [3]; 1.59% in [4]; 1.08% in [5]; 1.75% in [6]. For the same compound, the inhibition is 3.64% in [7], 2.98% in [8], 1.74% in test [9] and 1.6% in [10].
On to `Nc1nc(-c2ccccn2)c(-c2ccc3ncccc3n2)s1`, for which the inhibition in [1] worked out at 5.46%; in test [2] it was 2.32%; in test [3], 4.91%; in test [4], 3.61%; in [5], 2.7%; in [6] it was 3.95%. Also, the inhibition in test [7] was determined as 1.16%; in test [8], 3.03%; in [9], 2.77%; in [10] it was 6.33%.
With `COc1ccc(-c2ccncc2)cc1C(N)=O`, the inhibition in [1] was 6.43%; in test [2], 3.59%; in test [3], 6.47%; in test [4], 5.42%; in test [5] it was 6.48%; in [6], -0.26%. Moreover, the inhibition stood at 1.43% in [7], 3.68% in test [8], 8.72% in test [9] and 4.72% in test [10].
For the compound `CCc1cccc(NC(=O)Nc2ccc(Oc3ccc4nc(NC(=O)OC)[nH]c4c3)cc2)c1`, the inhibition in test [1] was found to be 3.32%; in test [2], 0.6%; in test [3], 1.24%; in [4], 1.78%; in test [5], 1.1%; in test [6], 0.58%. Moreover, the inhibition in test [7] is 3.24%; in [8], -1.37%; in test [9], -2.89%; in test [10], 3.74%.
For the compound `NC(=O)c1cccc(Nc2nccc(Nc3cccc4[nH]ncc34)n2)c1`, the inhibition in [1] was 21.4%; in [2], 0.79%; in test [3], 8.86%; in test [4] it was -3.63%; in [5], -1.96%; in test [6], -4.36%. Further, the inhibition in test [7] was -2.96%; in test [8], -1.67%; in [9], -3.47%; in test [10] it was -0.63%.
On to `Fc1cccc(COc2ccc(Nc3ncnc4sc(-c5cccs5)cc34)cc2Cl)c1`, for which the inhibition was 3.74% in test [1]; 2.04% in [2]; 2.57% in [3]; 2.88% in test [4]; 1.85% in test [5]; -0.49% in [6]. In addition, the inhibition in test [7] is 1.79%; in test [8] it was -0.09%; in test [9], 5.03%; in test [10], 1.95%.
Regarding `CS(=O)(=O)CCNCc1ccc(-c2ccc3ncnc(Nc4ccc(OCc5cccc(F)c5)c(C(F)(F)F)c4)c3c2)o1`, the inhibition in test [1] was determined as 2.73%; in test [2], 2.28%; in test [3], 4.09%; in [4], 4.44%; in [5] it was 3.68%; in test [6], 2.48%. Moreover, the inhibition in test [7] stood at 3.62%; in test [8] it was 4.72%; in test [9] it was 4.32%; in test [10] it was 7.55%.
With `CC1=C(C(=O)Nc2ccc3[nH]ncc3c2)C(c2ccc3ccccc3c2)CC(=O)N1` (stereo not given), the inhibition in test [1] is 3.81%; in test [2], 1.66%; in test [3] it was 2.46%; in test [4], 2.88%; in test [5], 2.9%; in [6], -0.05%. Further, the inhibition in test [7] was 2.48%; in [8] it was 0.42%; in [9], 1.79%; in test [10], 3.14%.

For the origin of these results see ChEMBL document CHEMBL1961873, “Compounds: GSK PKIS; Assays: Nanosyn kinase panel” (2012).
